Bioassay records deposited in PubChem BioAssay by National Center for Advancing Translational Sciences (NCATS).
SARS PLP yeast: qHTS of Yeast-based Assay for SARS-CoV PLP; S. cerevisiae expressing SARS-CoV PLpro, growth rescue; Potency, µM (top dose mostly 32.9 µM), inactives show top-dose activity, positive = growth rescue, most hits filed as activators; hit rate 0.19% among 330,000; calls by dose curve; note: 0% is about no effect; nearly all actives have a fitted effect of over 55% in size
NS1 inh: qHTS Assay for Inhibitors of Influenza NS1 Protein Function | Potency, µM (doses to about 46.1 µM), for the others: at the highest dose activity, positive = more growth | hit rate 0.4% among 270,000; calls by dose curve; note: actives are rising curves; nearly all actives have a fitted effect of over 50% in size
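Compounds were scored for reversing the slow growth caused by influenza A NS1 in S. cerevisiae, measured by optical density at 600 nm. Assay medium contained 2% galactose at pH 6.0; NS1-free yeast of the same strain were the positive control.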
Pf growth 96h: Primary qHTS for delayed death inhibitors of the malarial parasite plastid, 96 hour incubation; P. falciparum luciferase reporter growth, 96 h; Potency, µM (top dose mostly 28.7 µM), inactives show at the highest dose activity change, negative = inhibition, most hits filed as inhibitors; hit rate 6.9% among 320,000; AID 504834, 2011; note: % is set by controls: 0 for no effect and ±100 for the full control effect
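Compounds incubated with erythrocytes infected by luciferase-expressing P. falciparum (2% hematocrit, 0.05% parasitemia final) for 96 hours, 37 C in 5% CO2. Growth inhibition scored as decreased luciferase luminescence.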
HCV inh: qHTS Assay for Inhibitors of Hepatitis C Virus (HCV); Huh7.5.1 HCVcc-Cre infection, luciferase reporter, 44 h; Potency, µM (top dose mostly 41.8 µM), for inactives: top-dose activity change, negative = inhibition, most hits filed as inhibitors; hit rate 3.4% among 340,000; AID 651820, 2012; note: % is set by controls: 0 for no effect and ±100 for the full control effect
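Cells seeded at 1,000/well and cultured 4 h, then compounds added followed by HCVcc-Cre virus (~0.5 moi). After 44 h further culture, luciferase substrate was added, plates held 15 min at room temperature, and luminescence read for 15 sec.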
AMA1-RON2 inh: qHTS for Inhibitors of AMA1-RON; Towards Development of Antimalarial Drug Lead: Primary Screen | Plasmodium falciparum AMA1 (3D7) - RON2 peptide interaction | AlphaScreen AMA1-biotinylated RON2 peptide binding | Potency, µM (titrated, usually from 58.2 µM), for the others: at the top dose activity change, negative = inhibition, hits mostly inhibitors | hit rate 0.2% among 360,000;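 note: 0% = vehicle wells and -100% = peptide control; nearly all actives have a fitted effect of over 45% in size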
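AMA1 (3D7) with his tag at 25 nM final met compounds first, then biotinylated RON2 peptide at 25 nM; detection used donor plus acceptor beads, 10 µg/mL apiece, read by AlphaScreen after 30 min at room temperature.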
Pf growth 48h: Primary qHTS for delayed death inhibitors of the malarial parasite plastid, 48 hour incubation. Potency, µM (titrated, usually from 28.7 µM), inactives show top-dose activity change, negative = inhibition, hits mostly inhibitors. P. falciparum luciferase growth in erythrocytes, 48 h. AID 504832, 2011. hit rate 5.9% among 310,000; note: % is set by controls: 0 for no effect and ±100 for the full control effect
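Firefly luciferase activity from engineered P. falciparum reports growth; inhibitors lower the luminescent signal. Cultures contained 2% hematocrit erythrocytes at 0.1% final parasitemia.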
HCV confirm: qHTS Assay for Inhibitors of Hepatitis C Virus (HCV): Confirmation Assay for Cherry-picked Compounds; shares compounds with HCV inh; hit rate 78% among 640; Potency, µM (highest dose often 41.8 µM), for inactives: at the top dose activity, negative = inhibition, most hits filed as inhibitors; AID 720575, 2013; HCVcc-Cre infectious virus cell assay, luciferase, inhibition; note: nearly all actives have a fitted effect of over 80% in size
HCV host tox: qHTS Assay for Inhibitors of Hepatitis C Virus (HCV): Cytotoxicity Counterscreen for Cherry-picked Compounds | shares compounds with HCV inh | HCV host cell line cytotoxicity counterscreen | Potency, µM (top dose mostly 41.8 µM), inactives show top-dose activity change, negative = cytotoxicity, usual class: inhibitors | hit rate 22% among 640 | AID 720576, 2013;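 note: 44 h compound exposure; % is set by controls: 0 for no effect and ±100 for the full control effect; nearly all actives have a fitted effect of over 55% in size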
The depositor's hits bear a star; ? = inconclusive; / = no result given; [ ] = another dose, or the depositor's remark. An excerpt weighted towards active compounds, which were near 12% of everything screened. Unless noted, calls come from the whole dose curve; as a rule, active = well fitted curve in the direction sought with a large enough effect; inconclusive = small, poorly fitted or top-dose-only effect, or another doubt; inactive = no such curve, though single readings can be large; an effect the other way counts as inactive or inconclusive. Potency is the fitted concentration of half-maximal effect.

SMILES	SARS PLP yeast	NS1 inh	Pf growth 96h	HCV inh	AMA1-RON2 inh	Pf growth 48h	HCV confirm	HCV host tox
CC/C(=N\N1CCCCC1)c1c(O)[nH]c(=O)[nH]c1=O	-3.8%	4.4%	0.2%	12.0%	8.0%	10.4%	/	/
CCN(CC(=O)NC(C)(C)C)C(=O)COc1c(Cl)cc(Cl)c2ccc(C)nc12	-0.6%	-32.3%	?	?	82.3%	?	/	/
N=c1c(S(=O)(=O)c2ccc(Br)cc2)cc2c(=O)n3ccccc3nc2n1C1CCCCC1	1.0%	4.9%	3.7µM*	?	-0.4%	8.28µM*	14.1µM*	15.9%
Cc1cc(C)cc(-n2c(C)c3c(C)nnc(C)c3c2C)c1	-16.9%	6.2%	?	2.24µM*	11.8%	?	11.2µM*	-14.1%
Cc1ccc2c(c1)-c1cc(C)ccc1C2=O	/	/	/	?	3.6%	/	22.3µM*	10.0%
COC(=O)CC1=C(C(=O)OC)[C@@H](c2ccccc2[N+](=O)[O-])C(C#N)=C(N)O1	1.1%	2.0%	?	16.6%	10.6%	-2.1%	/	/
O=C(NCc1cccnc1)C1CCN(S(=O)(=O)c2cc([N+](=O)[O-])ccc2Cl)CC1	/	/	/	10.4%	-3.9%	/	/	/
COc1ccc(CCNC(=O)c2cc3c(=O)n4ccccc4nc3n(CCCN3CCOCC3)c2=N)cc1	-2.9%	-19.0%	?	8.91µM*	-13.1%	?	15.8µM*	14.0%
COc1cc(C(=O)N2CCN(c3ccccc3)CC2)c([N+](=O)[O-])cc1OC	1.9%	1.2%	?	4.4%	0.3%	-4.2%	/	/
Cc1ccc(OCCCCNC2CCCC(C)C2C)c(C)c1 (stereo unspecified)	0.3%	-2.8%	?	7.94µM*	-7.1%	?	25µM*	?
Cc1nc(N)nc(N)c1CCCc1ccc(Cl)c(Cl)c1	/	/	/	3.98µM*	-14.6%	/	7.05µM*	?
C[C@H](Cc1ccccc1)Nc1ncnc2c1ncn2[C@@H]1O[C@H](CO)[C@H](O)[C@H]1O	/	-3.2%	/	/	/	/	/	/
O=[N+]([O-])c1ccccc1Oc1ccc(S(=O)(=O)N2CCOCC2)cc1	-6.1%	/	?	7.94µM*	-0.9%	?	?	24.9%
CC1CC(C)C(=O)C(C(CC2CC(=O)NC(=O)C2)OC(=O)CC(=O)c2ccccc2)C1 (stereo unspecified)	/	/	/	5.01µM*	-14.2%	/	12.5µM*	25.7%
Cc1cc(=O)n(C)c(=O)n1CCCCCCOc1cccc([N+](=O)[O-])c1	-6.6%	-29.8%	4.15µM*	7.08µM*	-3.0%	-6.4%	9.95µM*	-18.9%
O=C(c1ccc(-n2cncn2)c2ccoc12)N1CCOCC1	/	/	/	/	-3.0%	/	/	/
Cn1c(SCC(=O)Nc2ccccc2F)nc2c(c1=O)SCC2	-0.3%	-18.3%	0.0%	6.31µM*	1.2%	?	22.3µM*	-22.5%
CCc1nc2ccc(C(=O)Nc3cccc(OCC(=O)N(C)C)c3)cn2c1N(C)C(=O)c1ccncc1	/	/	/	/	-0.9%	/	/	/
C/C(=N\NC(=O)c1c(Cl)c(C)nn1C)c1ccc(NC(=O)c2ccncc2)cc1	11.0%	-8.2%	?	?	10.1%	?	/	/
CCC1Nc2ncnc(N3CCc4ccccc4C3)c2N(Cc2ccc(Br)cc2)C1=O (stereo unspecified)	/	/	/	/	-3.7%	/	/	/
O=C(/C=C/c1ccco1)Nc1ccc(-c2nc3ccccc3[nH]2)cc1	7.7%	15.0%	11.7µM*	2.82µM*	-2.4%	4.15µM*	6.28µM*	?
COc1cc(C(C(=O)NC2CCCCC2)N(CCN2CCOCC2)C(=O)C2COc3ccccc3O2)cc(OC)c1OC (stereo unspecified)	-1.3%	3.5%	129.9%	-13.6%	-8.0%	-24.5%	/	/
Cc1ccc(S(=O)(=O)N2CCN(Cc3ccccc3)CC2)s1	-0.9%	/	?	1.5%	-10.3%	-12.4%	/	/
CC(C)Cc1nc(SCC(=O)N2CCCC2)c2c(=O)n(C)c(=O)n(C)c2n1	?	-2.1%	45.4%	-25.1%	0.0%	-0.3%	/	/
Cc1cc(N2CCN(Cc3nc(-c4ccc(Cl)cc4)oc3C)CC2)cc(C)n1	0.9%	-1.6%	?	2.24µM*	-10.1%	?	9.95µM*	?
SMILES	SARS PLP yeast	NS1 inh	Pf growth 96h	HCV inh	AMA1-RON2 inh	Pf growth 48h	HCV confirm	HCV host tox
COc1ccccc1C(=O)Nc1ccc(S(=O)(=O)Nc2nccs2)cc1	-0.3%	-9.5%	18.9%	13.0%	-4.4%	13.8%	/	/
CN(C)S(=O)(=O)c1cccc(-c2nnc3n2CCCCC3)c1	1.0%	-11.4%	42.6%	4.5%	-4.4%	6.7%	/	/
CCCn1c(=O)[nH]c(=O)c2c(C(=O)OCC)cc(-c3cccs3)nc21	-0.4%	/	?	?	-6.6%	?	/	/
CC(=O)c1cccc(NC(=O)CN2CCc3cc4c(cc3C2)OCCCO4)c1	5.0%	-3.2%	?	?	-5.6%	17.8%	/	/
C=CCOc1ccc(-c2nc3c(c(=O)[nH]c(=O)n3CCC)n2CCCC)cc1	-3.5%	3.3%	7.3%	5.2%	-2.3%	-0.4%	/	/
OC1CCN(c2c3c(nc4cc(-c5ccc(F)cc5)nn24)CCC3)CC1	-5.2%	-4.8%	?	?	-13.1%	?	4.99µM*	37.4%
Nc1ccn([C@@H]2O[C@H](CNCc3ccc(Oc4cc(-n5cccn5)ncn4)cc3)[C@@H](O)[C@H]2O)c(=O)n1	/	/	/	/	10.1%	/	/	/
COc1ccc(C(=O)NC2CCCc3c2cnn3-c2ccccc2F)cc1OC (stereo unspecified)	-3.0%	7.2%	?	4.47µM*	?	2.0%	7.05µM*	?
CCn1c(=O)n(CC)c2cc(N3CCCC3)c(NC(=O)c3cc(Cl)ccc3OC)cc21	7.6%	-4.4%	8.28µM*	3.98µM*	-6.1%	?	15.8µM*	?
C[C@]12CC[C@@H]3c4ccc(O)c(O)c4CC[C@H]3[C@@H]1CC[C@@H]2O	0.4%	28.6%	/	2.82µM*	?	/	19.9µM*	1.3%
Cc1ccc(C(=O)c2cc([N+](=O)[O-])ccc2N2CCCCC2)c(C)c1	-42.8%	-8.1%	13.1µM*	?	-24.4%	11.7µM*	?	-39.3%
Cc1ccc(S(=O)(=O)NCc2ccncc2)cc1	0.8%	5.0%	3.9%	2.82µM*	-10.9%	/	2.23µM*	8.87µM*
C#CC[N+](CC)(CC)CC#Cc1ccccc1	1.9%	-2.5%	?	-14.2%	5.4%	?	/	/
COC(=O)c1cc2ccsc2n1CC(=O)Nc1cc(Cl)ccc1OC	-2.0%	-11.8%	-10.0%	3.16µM*	0.9%	?	7.91µM*	14.1µM*
